Assay [1] is described as follows: High-throughput drug toxicity screening in the BPDCN cell line Gen2.2 (AID 1224824; call rule not given here;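 further: cells exposed to compounds for 48 h before reading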). The settings on record: Gen2.2 BPDCN cells; at 45.8 µM (top of the series). In a few lines:
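Readout is ATP luminescence from Gen2.2 cells after two days of drug exposure in serum-containing medium at 37 °C. Values express percent activity, with vehicle defining full signal and 9.2 uM bortezomib defining zero.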

A short description of assay [2]: High-throughput drug toxicity screening in the BPDCN cell line Cal-1 (AID 1224825; call rule not given here). The settings on record: Cal-1 BPDCN cell viability, qHTS; at 45.8 µM (top of the series). In a few lines: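 500 Cal-1 cells/well, RPMI + glutamine + 10% FBS (phenol red-free); cpd added by pin tool; 48 h, 37C, 5% CO2; CTG 15 min RT, lumi read. Normalised: DMSO 100%, bortezomib 9.2 uM 0%.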
Background: qHTS replaces the single test concentration by a dilution series.

A short description of assay [3]: qHTS assay for measurement of the activity of small molecule inhibitors on Zika virus induced Caspase-3 activity in human iPSC derived neural progenitor cells (hNPCs) (AID 1224857). Further: nearly all actives have a fitted effect of over 65% in size. Further: potency means the concentration at half of the fitted maximal effect. In a few lines: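 hNPCs seeded 350 cells/well, cultured 16–20 h; compounds added 1 h before ZIKV (2 FFU/cell), 37 C 6 h. Caspase-Glo 3/7 luminescence after 30 min RT; % inhibition from induction scaled to uninfected (0%) and infected (100%) wells.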

Assay [4] can be described thus: qHTS assay for measurement of the activity of small molecule inhibitors on Zika virus induced Caspase-3 activity in human astrocytoma cells (AID 1224859). Further: potency means the concentration at half of the fitted maximal effect. The method, boiled down:
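Luminescence read-out (Caspase-Glo 3/7, 30 min RT) of caspase activity in SNB-19 cells infected 6 h with ZIKV, 2 FFU/cell, after 1 h compound pretreatment; % inhibition from induction normalised to uninfected (0%) and infected (100%) wells.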

Assay [5] is described as follows: qHTS Screen of the MIPE 4.0 Collection Against Ewings Sarcoma (RDES) (AID 1259252). Further: nearly all actives have a fitted effect of over 35% in size. Further: potency means the concentration at half of the fitted maximal effect. In a few lines: (§1)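 CellTiter-Glo luminescence after 48 h compound exposure (titration) gave viability; percent activity used DMSO-treated cells as no inhibition and medium-only wells as full inhibition. Cells grown in RPMI/5% FBS, dosed 4 h post-seeding.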
Assay [6] is described as follows: qHTS Screen of the MIPE 4.0 Collection Against Ewings Sarcoma (TC71) (AID 1259253). Further: nearly all actives have a fitted effect of over 40% in size. Further: potency means the concentration at half of the fitted maximal effect. The method, boiled down:
as §1

Assay [7] can be described thus: P-glycoprotein substrates identified in KB-8-5-11 adenocarcinoma cell line, qHTS therapeutic library screen (AID 1346987). Further: nearly all actives have a fitted effect of over 65% in size. Further: potency means the concentration at half of the fitted maximal effect. In a few lines: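 P-gp-mediated resistance screen: KB-8-5-11 cells treated 72 h with compounds in dose-response. CellTiter-Glo viability.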
Assay [8] in a line: P-glycoprotein substrates identified in KB-3-1 adenocarcinoma cell line, qHTS therapeutic library screen (AID 1346986). Further: nearly all actives have a fitted effect of over 60% in size.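 Further: potency means the concentration at half of the fitted maximal effect; potency is for cytotoxicity meaning loss of cell viability.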 The method, boiled down:
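Counter-screen: cherry-picked hits retested in the KB pair and in HEK-293 pcDNA/MDR-19 cells ± tariquidar. Primary screen used 72 h CellTiter-Glo viability in KB-3-1 and KB-8-5-11.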

A short description of assay [9]: qHTS Screen of the MIPE 4.0 Collection Against Ewings Sarcoma (EW8) (AID 1259255). Further: nearly all actives have a fitted effect of over 35% in size. Further: potency means the concentration at half of the fitted maximal effect.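 On viability: 100% = DMSO-treated cells and 0% = medium-only wells without cells.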 In a few lines:
as §1

Assay [10] in a line: qHTS Screen of the MIPE 4.0 Collection Against Ewings Sarcoma (TC32) (AID 1259256). Further: nearly all actives have a fitted effect of over 45% in size. Further: potency means the concentration at half of the fitted maximal effect. The method, boiled down: as §1
A short description of assay [11]: qHTS assay to identify small molecule inhibitors of chordoma cells - UCH-1 (AID 1259355). Further: on the % scale 0 is the no-effect control and ±100 the full control effect; nearly all actives have a fitted effect of over 55% in size. In a few lines:
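Seed 800 cells per well; incubate overnight at 37 C, 5% CO2. Add test compounds (15 concentrations), then the auranofin–topoisomerase-agent combination. Incubate 48hr, add CellTiter-Glo, wait 30min, read luminescence.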

The structures appear in SMILES notation. Records with an inconclusive call do not appear. Active and inactive are the calls of the source. Unless noted, the call rests on the fitted dose curve; in most records, active means well fitted curve in the direction sought with a large enough effect; inconclusive means small, poorly fitted or top-dose-only effect, or another doubt; inactive means no such curve, though single readings can be large; an effect the other way counts as inactive or inconclusive.

`CC[C@@H](C(N)=O)N1CCCC1=O`: the cell viability, % of control (lower = more cytotoxic) in [1] was 211%. Further, in assay [2], the viability (% of control) worked out at 113%. In addition, the Potency result in assay [3], in [4], in assay [5], in assay [6] and in assay [7] was “inactive” in each case.
Regarding `CC(C)(C)c1cc(C=C(C#N)C#N)cc(Br)c1O`, in assay [1], the cell viability, % of control (lower = more cytotoxic) came out at 12.6%. Further, the viability (% of control) in [2] stood at 11%. The Potency entry in [3] and in assay [4] was “inactive” in each case. For the same molecule, the Potency in [8] is 20.6 µM (active).
As to `CC=C(C)C(=O)N[C@@H](c1ccccc1)[C@@H](O)C(=O)O[C@H]1C[C@@]2(O)[C@@H](OC(=O)c3ccccc3)[C@@H]3[C@]4(OC(C)=O)CO[C@@H]4C[C@H](O)[C@@]3(C)C(=O)[C@H](OC(C)=O)C(=C1C)C2(C)C`, the cell viability, % of control (lower = more cytotoxic) in assay [1] amounted to 47%. The viability (% of control) in assay [2] is 19.1%. Moreover, the Potency result in assay [3], in [4], in assay [5], in assay [9] and in assay [10] was “inactive” throughout.
On to `NC1=NC(=O)N2CC12` (configuration not stated), for which the cell viability, % of control (lower = more cytotoxic) in assay [1] came out at 8.27%. The viability (% of control) in assay [2] turned out to be 7.57%. Also, the Potency entry in [3], in assay [4], in assay [5], in assay [9], in assay [10] and in assay [11] was “inactive” each time. In addition, the Potency entry in assay [7] was “inactive”.
`C=C[C@@H]1CN2CCC1C[C@H]2[C@H](O)c1ccnc2ccccc12` (some centres not stated): in assay [1], the cell viability, % of control (lower = more cytotoxic) was 14.7%. Besides, the viability (% of control) in [2] is 47.1%. The Potency result in assay [3] and in assay [4] was “inactive” throughout. In addition, the Potency in assay [5] is 23.5 µM (active); in assay [6], 20.9 µM (active); in [10], 18.7 µM (active).
As for `CC1(N2CCC(n3c([C@@H]4CCCNC4)nc4ccccc43)CC2)CCCCCCC1`, the cell viability, % of control (lower = more cytotoxic) in [1] is 17.2%. For the same molecule, the viability (% of control) in assay [2] came to 5.69%. The Potency entry in assay [3] and in assay [4] was “inactive” throughout. The Potency in assay [9] is 10.5 µM (active).
With `COc1cccc2c1[C@]13CCN(CC4CC4)[C@H](C2)[C@]1(OC)CCC(=O)C3`, the cell viability, % of control (lower = more cytotoxic) in [1] worked out at 99.3%. Also, the viability (% of control) in assay [2] was 111%. Further, the Potency result in assay [3], in assay [4], in assay [5], in [6], in assay [9] and in [10] was “inactive” each time. In addition, the Potency entry in assay [7] is “inactive”.
Take `CN(C)NC(=O)CCC(=O)O`: in assay [1], the cell viability, % of control (lower = more cytotoxic) came out at 121%. The viability (% of control) in assay [2] came to 96.3%. The Potency result in assay [3], in assay [4] and in assay [7] was “inactive” in each case. The Potency in [5] is 26.4 µM (active).
For `Cc1ccccc1-n1c(Cn2ncc3c(N)ncnc32)nc2cccc(C)c2c1=O`, in [1], the cell viability, % of control (lower = more cytotoxic) turned out to be 28.1%. Further, in assay [2], the viability (% of control) came out at 17.1%. Besides, the Potency result in assay [3], in assay [4], in [8] and in [7] was “inactive” throughout. For the same molecule, the Potency in [5] was 10.5 µM (active); in assay [6], 16.6 µM (active); in [9], 26.4 µM (active).
Take `C[C@]12CCC(=O)C(O)=C1CC[C@@H]1[C@H]3CCC(=O)[C@@]3(C)CC[C@@H]12`: in assay [1], the cell viability, % of control (lower = more cytotoxic) amounted to 78%. For the same molecule, the viability (% of control) in assay [2] is 116%. Moreover, the Potency result in assay [3], in [4], in assay [11] and in assay [7] was “inactive” each time.
Turning to `O=C(NCC1CCOCC1)c1cnc(Nc2ccc(Cl)cc2Cl)nc1C(F)(F)F`, the cell viability, % of control (lower = more cytotoxic) in [1] was 7.01%. Moreover, the viability (% of control) in [2] is 7.59%. In addition, the Potency entry in assay [3] and in assay [8] was “inactive” throughout. Moreover, the Potency in assay [4] is 8.33 µM (active).
Turning to `COC1=CC(C)=C[C@@H](C)[C@@H](O)[C@@H](C)CC(C)=CC=C[C@H](OC)[C@H]([C@@H](C)[C@@H](O)[C@H](C)[C@@]2(O)C[C@@H](O)[C@H](C)[C@@H](C(C)C)O2)OC1=O`, in assay [1], the cell viability, % of control (lower = more cytotoxic) was 67.2%. Besides, the viability (% of control) in [2] came to 18.4%. Besides, the Potency result in assay [3] and in assay [4] was “inactive” in each case. Moreover, the Potency in assay [5] was 0.0059 µM (active); in assay [9] it was 0.0053 µM (active); in assay [7], 0.0148 µM (active).
As to `CC(C)[C@H]1C(=O)N[C@H](CO)Cc2c[nH]c3cccc(c23)N1C`, the cell viability, % of control (lower = more cytotoxic) in assay [1] amounted to 391%. For the same molecule, the viability (% of control) in assay [2] was 82.8%. Further, the Potency in assay [3] was 23.5 µM (active). Besides, the Potency result in assay [4], in assay [6], in [9] and in [7] was “inactive” each time.
Turning to `N#C[C@H](O[C@@H]1O[C@H](CO[C@@H]2O[C@H](CO)[C@H](O)[C@H](O)[C@H]2O)[C@H](O)[C@H](O)[C@H]1O)c1ccccc1`, in assay [1], the cell viability, % of control (lower = more cytotoxic) came out at 180%. For the same molecule, in assay [2], the viability (% of control) worked out at 52.5%. Further, the Potency result in [3] and in [4] was “inactive” each time. Moreover, the Potency in [5] was 23.5 µM (active); in assay [6] it was 20.9 µM (active); in assay [9], 20.9 µM (active); in [7] it was 20.9 µM (active).
As to `CC1=NN=C(c2ccc(N)cc2)c2cc3c(cc2C1)OCO3`, in assay [1], the cell viability, % of control (lower = more cytotoxic) is 244%. In addition, the viability (% of control) in assay [2] was 12.1%. Moreover, the Potency entry in [3], in [4], in [5], in assay [6], in [9] and in assay [8] was “inactive” throughout.
In the case of `CCOC(=O)c1cncn1[C@H](C)c1ccccc1`, the cell viability, % of control (lower = more cytotoxic) in assay [1] was found to be 124%. The viability (% of control) in assay [2] turned out to be 105%. The Potency result in assay [3], in assay [4], in assay [6], in [9] and in [10] was “inactive” throughout.
As for `CC(C)(C)[C@]1(O)C[C@@H]2OC(=O)C[C@@]23C(=O)O[C@@H]2OC(=O)[C@H](O)C213` (some centres not stated), the cell viability, % of control (lower = more cytotoxic) in assay [1] amounted to 106%. Also, in assay [2], the viability (% of control) came out at 124%. Besides, the Potency entry in [3], in [4], in assay [5], in assay [9], in assay [8] and in [7] was “inactive” each time. In addition, the Potency in assay [6] is 20.9 µM (active).
For the molecule `CCCCCC[C@H]1C(=O)O[C@H](C)[C@H](NC(=O)c2cccc(NC=O)c2O)C(=O)O[C@@H](C)[C@@H]1OC(=O)CC(C)C`, the cell viability, % of control (lower = more cytotoxic) in assay [1] amounted to 177%. Moreover, the viability (% of control) in [2] is 85.6%. Besides, the Potency entry in assay [3] and in assay [4] was “inactive” each time. The Potency in assay [5] is 0.0418 µM (active); in assay [9], 0.105 µM (active); in assay [10], 0.0833 µM (active).
Regarding `CCN(CC)C(=O)c1ccc(C2=CC3(CCNCC3)Oc3cccc(O)c32)cc1`, the cell viability, % of control (lower = more cytotoxic) in assay [1] turned out to be 122%. Besides, the viability (% of control) in [2] is 79%. The Potency entry in [3], in assay [4], in assay [5], in assay [6], in assay [9] and in assay [7] was “inactive” in each case.
`O=C(Oc1ccc([N+](=O)[O-])cc1)N1CCN(Cc2cccc(Oc3ccccc3)c2)CC1`: the viability (% of control) in assay [2] came to 54.4%. Moreover, the Potency result in assay [3], in assay [4], in assay [5], in [9], in [10] and in assay [7] was “inactive” in each case.
In the case of `Oc1ccc2c3c1O[C@H]1c4[nH]c5c(c4C[C@@]4(O)[C@@H](C2)N(CC2CC2)CC[C@]314)C[C@@]1(O)[C@H]2Cc3ccc(O)c4c3[C@@]1(CCN2CC1CC1)[C@H]5O4`, in assay [2], the viability (% of control) came to 119%. Moreover, the Potency result in [3], in [4], in assay [6], in assay [9], in assay [8] and in assay [7] was “inactive” throughout.
On to `CCCC[N+]1(C)[C@H]2CC(OC(=O)[C@H](CO)c3ccccc3)C[C@H]1[C@H]1O[C@H]12` (some centres not stated), for which the viability (% of control) in [2] was 120%. Also, the Potency entry in assay [3], in assay [4], in assay [5], in assay [6], in [9] and in assay [7] was “inactive” throughout.

(Values after PubChem BioAssay (NCATS).)
